GPR151 activ = human GPR151 activation; Q8TDV0; PathHunter beta-arrestin GPR151 cells, luminescence; activation, % at 11.2 µM; hit rate 1% among 650,000; AID 1508602; in the data active = activation above about 4.9%;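 note: 0% = median of compound wells and 100% = cells with positive control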
MITF inh = blocks human microphthalmia-associated transcription factor. inhibition, % at 2.6 µM. AlphaScreen MITF homodimerization, bead proximity signal. hit rate 0.91% among 650,000. AID 1259374. O75030; in the data active = inhibition above about 50%;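 note: 0% = vehicle wells with protein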
Target sequence (O75030 whole entry, looked up): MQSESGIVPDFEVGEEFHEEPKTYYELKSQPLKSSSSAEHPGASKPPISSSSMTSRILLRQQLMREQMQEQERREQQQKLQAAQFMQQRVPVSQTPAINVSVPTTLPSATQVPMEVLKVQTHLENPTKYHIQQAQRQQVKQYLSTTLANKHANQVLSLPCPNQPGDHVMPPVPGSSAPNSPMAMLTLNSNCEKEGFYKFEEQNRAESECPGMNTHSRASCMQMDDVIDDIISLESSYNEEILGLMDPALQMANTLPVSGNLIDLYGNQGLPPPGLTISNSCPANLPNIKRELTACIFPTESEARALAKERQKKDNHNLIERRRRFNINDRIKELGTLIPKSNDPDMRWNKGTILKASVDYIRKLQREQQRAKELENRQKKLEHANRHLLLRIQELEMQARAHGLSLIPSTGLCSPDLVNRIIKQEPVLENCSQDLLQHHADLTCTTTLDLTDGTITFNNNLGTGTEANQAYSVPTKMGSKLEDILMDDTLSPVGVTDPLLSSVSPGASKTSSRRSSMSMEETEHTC
FBW7 act = activators of human E3 ligase FBW7; Q969H0; AID 1259310; AlphaScreen FBW7–phospho-cyclin E peptide binding, activator screen; hit rate 0.13% among 650,000; normalized activity (activation), % at 26.1 µM; in the data active = normalized activity above about 1.9%;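 note: purified mutant Fbw7 with reduced substrate affinity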
TEAD-YAP inh = TEAD-YAP interaction inhibition | HEK-TIYL cells, TEAD-Gal4/YAP UAS-luciferase luminescence | inhibition, % at 9.12 µM | hit rate 1.4% among 640,000 | AID 1259422; in the data active = inhibition above about 32%;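 note: 0% = median of test compound wells and 100% = reference inhibitor wells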
MITF inh conf = human MITF inhibition, confirmation. hit rate 16% among 4,700. AlphaScreen MITF homodimerization, biotin/His-MITF beads. inhibition, % at 2.6 µM. AID 1259372. shares compounds with MITF inh;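 active = inhibition above a cutoff derived from the DMSO control wells, cut at about 28% in these data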;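 note: 0% = MITF dimer wells with DMSO only; inhibitors lower the bead chemiluminescence by keeping MITF from dimerizing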
AS interf DR = counter-screen: compounds optically interfering with AlphaScreen; shares compounds with MITF inh; AlphaScreen optical interference counterscreen, cell-free; IC50, µM; hit rate 6% among 480; call rule not given here
AS interf ctr = AlphaScreen optical interference, counter-screen. shares compounds with MITF inh. inhibition, % at 2.6 µM. LysRS AlphaScreen counterscreen, signal interference, triplicate. AID 1259376. hit rate 7.6% among 4,700;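 active = inhibition above a cutoff derived from the DMSO control wells, cut at about 30% in these data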
* hit, by the source's call; / = not tested or not shown. Hits are enriched below; roughly 3.4% of the tested compounds scored in any of these assays.

SMILES | GPR151 activ | MITF inh | FBW7 act | TEAD-YAP inh | MITF inh conf | AS interf ctr | others
O=C(Nc1ccc(F)cc1)c1cccc(Cl)c1 | -2 | -5 | 0 | -25 | / | /
Cc1cc(-n2c(SCC(=O)NCc3ccco3)nc3n[nH]c(C)c3c2=N)ccc1Cl | 5 | 1 | 0 | 2 | / | /
COc1ccc(OC)c(CN2CCN(C/C=C/c3ccccc3)CC2)c1 | 3 | 81* | 0 | 5 | 4 | 18
CN1CCN(Cc2coc3c(Cl)cc(Cl)cc3c2=O)CC1 | 1 | 64* | 0 | -3 | 0 | 1
OCCN1CCN(Cc2ccc(O)cc2)CC1 | 0 | 86* | 0 | -3 | 4 | 11
Nc1cc(N)cc(Oc2cccc(C(F)(F)F)c2)c1 | 0 | 3 | 0 | 1 | / | /
CC(=O)Oc1ccc2c(=O)c(Oc3ccccc3F)c(C)oc2c1 | 3 | 13 | 0 | -3 | / | /
Nc1n[nH]c(C(=O)N/N=C/c2cccs2)n1 | 1 | 77* | 0 | -4 | 51* | 95*
CC(=O)Nc1ccc(NC(=O)Cc2ccc(Br)cc2)cc1 | -1 | 58* | 0 | -7 | 19 | 8
CN(C)CCN(C(=O)OCc1ccccc1)c1cc(-c2cn[nH]c2)ccc1NC(=O)OCc1ccccc1 | 1 | 58* | 1 | -1 | 56* | -12 | AS interf DR=>6.5
O=C(c1ccccc1F)N1CCN(Cc2ccccc2Cl)CC1 | -1 | 48 | 0 | -9 | / | /
Clc1cccc(CN2CCN(Cc3ccco3)CC2)c1 | 2 | 72* | 0 | -7 | 5 | 8
FC(F)(F)c1ccc(N/N=C/C2=C(N3CCOCC3)C(=C/c3ccccc3)/CC2)nc1 | 0 | 5 | 0 | 6 | / | /
Clc1ccc(CN2CCN(Cc3ccco3)CC2)cc1 | 1 | 86* | 0 | -8 | 13 | 12
Cc1ccc(Cl)cc1NC(=O)CC(NCc1ccccn1)C(=O)O (stereo unspecified) | 0 | 101* | 0 | -2 | 87* | 100*
Cc1ccc(OCCN2CCN(CC(O)Cn3c4ccccc4c4ccccc43)CC2)cc1 (stereo unspecified) | 0 | 74* | 0 | 6 | 11 | 7
O=C(Nc1ccc(-c2cn3ccccc3n2)cc1)c1ccccc1 | -6 | 19 | 1 | -25 | / | /
COc1ccccc1N1CCN(C2CCN(C3CCCCC3)CC2)CC1 | -1 | 69* | 0 | -2 | -8 | -2
O=c1nc(SCc2ccccc2)c2c([nH]1)CCCC2 | -2 | 17 | 0 | 0 | / | /
COc1cc(OC)c(OC)cc1CN1CCN(Cc2cc(OC)c(OC)cc2Br)CC1 | -1 | 72* | 0 | 7 | 12 | 19
COc1cc(CN2CCN(Cc3ccco3)CC2)cc(OC)c1O | 0 | 76* | 0 | 5 | 3 | 9
O=C1CN(C(=O)COC(=O)c2ccccc2N/C=C/C(=O)C(F)(F)F)c2ccccc2N1 | -2 | 7 | 0 | 9 | / | /
O=C(NCCC1=CCCCC1)c1ccc(S(=O)(=O)c2ccccc2Cl)c([N+](=O)[O-])c1 | -1 | 15 | 1 | 20 | / | /
C#CCN(CC#C)c1ccc(Cl)cc1 | 0 | -5 | 0 | 1 | / | /
CC(=O)N(C1=C(N2CCCCC2)C(=O)c2ccccc2C1=O)c1ccc(F)c(F)c1 | -3 | 34 | 0 | 6 | / | /
SMILES | GPR151 activ | MITF inh | FBW7 act | TEAD-YAP inh | MITF inh conf | AS interf ctr | others
CCOC(=O)CN1CCN(S(=O)(=O)c2cccc(C#N)c2)C(C(=O)N2CCCC2)C1 (stereo unspecified) | 1 | -3 | 0 | -2 | / | /
Cc1ccc2c(c1C)C(C)(C)C1(C=Nc3c(ccc4ncccc34)O1)N2C (stereo unspecified) | 2 | 57* | 0 | 3 | 52* | 52*
CC(=O)Oc1ccccc1N1C(=O)c2ccc(Oc3cccc(N)c3)cc2C1=O | -1 | 54* | 0 | -6 | 70* | 2 | AS interf DR=>6.5
Cc1ccc(CNC(=O)CN2CCN(C)CC2)cc1 | 0 | 84* | 0 | 3 | 7 | 9
CC1CCCC(N2CCN(Cc3ccc(F)cc3)CC2)C1 (stereo unspecified) | 0 | 74* | 0 | -39 | 4 | 4
COc1ccc(/C=C2\N=C(c3ccc(C)cc3)NC2=O)cc1 | 0 | 6 | 1 | 14 | / | /
O=C(CC1OC(=O)C(Br)=C1Br)CC1OC(=O)C(Br)=C1Br (stereo unspecified) | -1 | 74* | -1 | 1 | 14 | 2
Cn1c(SCC(=O)Nc2ccc(C(=O)O)cc2)nnc1-c1ccncc1 | 3 | 4 | 0 | 6 | / | /
CCCOC(=O)c1ccccc1Nc1ccn2c(=O)c3ccccc3nc2n1 | 0 | 27 | 1 | -10 | / | /
CSc1ccc(C(=O)NCc2nc(-c3ccncc3)n[nH]2)s1 | 0 | 5 | 0 | 5 | / | /
CCOC(=O)C1CCN(C(=O)/C=C/c2ccc(F)cc2)CC1 | 0 | 71* | 0 | -36 | 1 | -2
C=CCc1cccc(Cl)c1OCCCN1CCN(C)CC1 | -1 | 19 | 0 | 2 | / | /
COc1cccc(C(=O)NCc2ccccc2Cl)c1OC | -3 | 8 | 0 | 2 | / | /
CC(C)CC(=O)N1CCN(Cc2ccncc2)CC1 | -1 | 65* | 0 | -2 | 8 | 14
Cc1cc(=O)n2[nH]c(CCc3ccccc3)nc2n1 | -1 | 26 | 1 | 1 | / | /
Cc1cccn2c(=O)c3c(nc12)CCN(C(=O)Nc1cccc(F)c1)C3 | 0 | 7 | 0 | -2 | / | /
C1=CC2CC1CC2CN1CCN(C2CCCCCC2)CC1 (stereo unspecified) | 0 | 55* | 0 | 14 | -3 | -6
CN(CCC(N)=O)Cc1ccc(F)cc1 | -3 | 56* | 0 | 11 | -12 | -8
C=CCc1ccc(OCCOCCN2CCN(CC)CC2)c(OC)c1 | -1 | 65* | 0 | -11 | 14 | 15
COc1ccccc1C1(NC(=O)CCCCC2SCC3NC(=O)NC32)CCCC1 (stereo unspecified) | 3 | 105* | -1 | -4 | 66* | 9 | AS interf DR=4.9*
CC(CCO)NC(=O)/C=C/c1ccccc1C#N (stereo unspecified) | 1 | 5 | 0 | 1 | / | /
CCc1ccc(CN2CCN(Cc3cc(OC)ccc3OC)CC2)cc1 | -2 | 65* | 0 | 2 | 11 | 17
CC(C)[C@H](CO)Nc1nc(-c2cccc(C(=O)O)c2)cnc1N | -1 | -2 | 0 | 1 | / | /
COc1cc(CN2CCN(Cc3cc(OC)c(OC)c(OC)c3)CC2)cc(OC)c1OC | 2 | 10 | 0 | -2 | / | /
Cc1cc(OCCN2CCNCC2)cc(C)c1Cl | 0 | 62* | 0 | 5 | 0 | 2
S=c1n(-c2ccccn2)cnn1CN1CCCCC1 | 0 | 16 | 0 | 5 | / | /
CC1CCN(Cc2nc3c(c(=O)n(C)c(=O)n3C)n2Cc2ccc(F)cc2)CC1 | 1 | 51* | 0 | 2 | 6 | 13
